Values without a mark were called inactive. Results filed as inconclusive are left out. Active and inactive are the calls of the source. Unless noted, calls follow the shape of the full dose curve.

Test [1] can be described thus: Nuclear factor erythroid 2-related factor 2/antioxidant responsive element (Nrf2/ARE) small molecule agonists: qHTS cell viability counter screen in human keratinocytes (AID 1919968; active = well fitted curve in the direction sought with a large enough effect in the repeat runs; an effect the other way counts as inactive or inconclusive; also: nearly all actives have a fitted effect of over 55% in size; also: potency is read from the fitted curve at half-maximal effect). The method, boiled down:
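In human HaCaT keratinocytes stably expressing an ARE-driven luciferase, compound exposure lasted 23 h at 37 C under 5% CO2. Viable cells are quantified with a protease-based fluorogenic reagent (CellTiter-Fluor) read 1 h after addition.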
For orientation: qHTS replaces the single test concentration by a dilution series.

Test [2] is described as follows: Nuclear factor erythroid 2-related factor 2/antioxidant responsive element (Nrf2/ARE) small molecule agonists: luciferase reporter gene qHTS assay in human keratinocytes (AID 1919969). Also: nearly all actives have a fitted effect of over 35% in size. Also: potency is read from the fitted curve at half-maximal effect. For orientation: Reporter assays use an easily measured gene product as a stand-in for the process of interest.
For test [3], the target named is Gonadotropin-releasing hormone receptor (Homo sapiens) (UniProt P30968). As to the kind of experiment: Human gonadotropin-releasing hormone receptor (GnRHR) small molecule agonists, calcium flux assay in GnRHR-HEK293 cells (AID 1920063). Also: nearly all actives have a fitted effect of over 35% in size. The method, boiled down:
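Intracellular calcium rise is the read-out: engineered human GnRHR HEK293 cells, dye-loaded, are exposed to DMSO-dissolved compounds and fluorescence at Ex/Em 480/540 is tracked for 3 min.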
For orientation: Calcium flux is commonly read through the fluorescence of an indicator in the cells.

The target of test [4] is KiSS-1 receptor (Homo sapiens) (UniProt Q969F8). As to the kind of experiment: Human kisspeptin (KISS1R) small molecule agonists, calcium flux assay in KISS1R-HEK293 cells (AID 1920064; active = well fitted curve in the direction sought with a large enough effect in the repeat runs; an effect the other way counts as inactive or inconclusive). The method, boiled down: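 Concentration-response testing used 15 concentrations in triplicate on human KISS1R-expressing HEK293 cells. Calcium-dependent fluorescence (Ex/Em 480/540) was followed kinetically for 3 min after compound transfer.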
KiSS-1 receptor (Homo sapiens), sequence (Q969F8 whole entry, looked up): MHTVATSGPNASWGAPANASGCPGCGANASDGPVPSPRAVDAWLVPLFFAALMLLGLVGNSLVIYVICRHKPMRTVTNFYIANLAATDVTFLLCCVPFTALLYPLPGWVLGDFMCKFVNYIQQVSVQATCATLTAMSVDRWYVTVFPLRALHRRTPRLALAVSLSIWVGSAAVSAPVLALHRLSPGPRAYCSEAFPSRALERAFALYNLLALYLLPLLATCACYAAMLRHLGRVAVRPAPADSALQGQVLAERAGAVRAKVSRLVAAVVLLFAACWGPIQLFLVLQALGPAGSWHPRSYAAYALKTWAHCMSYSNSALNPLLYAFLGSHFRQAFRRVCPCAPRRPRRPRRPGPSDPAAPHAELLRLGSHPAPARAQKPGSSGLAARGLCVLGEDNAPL

A short description of test [5]: G protein-coupled receptor (GPCR) small molecule agonists, calcium flux assay: HEK293 wild type cell line counter screen (AID 1920065). The procedure, abridged: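 Fluorescence intensity signals activation. After overnight (18 h) culture and a 1 h calcium dye load at 37 C, compounds are added by pin tool and the plate read at 480/540 nm for 3 min in 1 s steps.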
A short description of test [6]: p53 small molecule agonists, cell-based qHTS assay with rat liver microsomes: qHTS cell viability counter screen (AID 1963580). Also: nearly all actives have a fitted effect of over 45% in size. The method, boiled down:
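Counter screen for cytotoxicity under metabolic activation: rat liver microsomes and NADPH, 0.5 mg/mL final each, added with compounds to p53RE-bla HCT-116 cells; 16 h at 37 C, then ATP luminescence read.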

Test [7] deals with Muscarinic acetylcholine receptor M1 (Homo sapiens) (UniProt P11229). As to the kind of experiment: Cholinergic receptor muscarinic 1 (CHRM1) small molecule antagonists, cell-based qHTS assay (AID 1963588). Also: nearly all actives have a fitted effect of over 40% in size. Also: potency is read from the fitted curve at half-maximal effect. The procedure, abridged: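 Compounds were tested at 15 concentrations in three independent runs. Dye-loaded CHRM1-CHO cells were exposed 5 min at room temperature before stimulation by acetylcholine added at 50nM. Intracellular calcium was read kinetically on FDSS for 3 min.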
Muscarinic acetylcholine receptor M1 (Homo sapiens), sequence (P11229 whole entry, looked up): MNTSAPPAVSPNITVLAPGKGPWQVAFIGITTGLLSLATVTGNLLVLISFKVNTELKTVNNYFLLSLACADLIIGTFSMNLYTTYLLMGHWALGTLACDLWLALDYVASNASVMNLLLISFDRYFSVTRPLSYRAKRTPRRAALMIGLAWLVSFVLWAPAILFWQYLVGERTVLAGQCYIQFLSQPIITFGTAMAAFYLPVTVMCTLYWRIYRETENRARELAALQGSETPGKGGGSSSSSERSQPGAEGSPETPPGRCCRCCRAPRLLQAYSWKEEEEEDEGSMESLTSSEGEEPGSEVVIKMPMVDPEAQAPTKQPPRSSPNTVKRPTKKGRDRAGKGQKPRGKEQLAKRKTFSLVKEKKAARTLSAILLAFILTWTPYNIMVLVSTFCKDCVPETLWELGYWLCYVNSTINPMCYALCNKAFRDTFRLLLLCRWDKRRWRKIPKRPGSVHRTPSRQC

Test [8] shares this target. Nature of the test: Cholinergic receptor muscarinic 1 (CHRM1) small molecule agonists, cell-based qHTS assay (AID 1963589). Also: nearly all actives have a fitted effect of over 35% in size. The method, boiled down: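 Fluorescent calcium dye reports M1 activation in stably transfected CHO cells. Compounds, 15 concentrations, added after 1 h dye loading at 37 C; kinetic reading at 1 sec intervals.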
The nature of test [9]: cAMP Responsive Elements (CRE) small molecule agonists, cell-based qHTS assay (AID 1963590). The procedure, abridged: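 Compound exposure lasted 3 h at 37 C/5% CO2 in CRE-bla HEK 293T cells grown in assay medium with 10% dialyzed FBS and 25 mM HEPES. Reporter signal came from LiveBLAzer B/G FRET substrate, 2 h, room temperature.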
Test [10] is described as follows: cAMP Responsive Elements (CRE) small molecule antagonists, cell-based qHTS assay (AID 1963591; active = well fitted inhibition curve with a large enough effect in the signal ratio in the repeat runs, not every such curve was filed as active; the % refers to the signal ratio). The procedure, abridged:
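Stimulation used NKH477 at a final 0.25 uM for 3 h in compound-treated CRE-bla HEK293T cells, seeded 18 h beforehand. Reporter activity was measured with LiveBLAzer B/G FRET substrate after 2 h at room temperature.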

Test [11] addresses D(2) dopamine receptor (Homo sapiens) (UniProt P14416). Nature of the test: Dopamine D2 receptor (DRD2) small molecule agonists, cell-based qHTS assay (AID 1963594). Also: nearly all actives have a fitted effect of over 35% in size. The method, boiled down: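 HEK293 cells stably expressing DRD2 were cultured 24 h at 37 C, then given Ro20-1724 (0.1 mM final) and compounds for 10 min at room temperature. NKH477 (200nM) was then added for 30 min. cAMP was read by HTRF.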

Test [12] has the same target. As to the kind of experiment: Dopamine D2 receptor (DRD2) small molecule antagonists, cell-based qHTS assay (AID 1963595; active = well fitted inhibition curve with a large enough effect in the signal ratio in the repeat runs, with a control signal flat; the % refers to the signal ratio). The method, boiled down: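 Antagonist mode in DRD2-HEK293 cells: after compound addition with 0.1 mM Ro20-1724, cells received quinpirole (12 nM) and NKH477 (200 nM) for 30 min at room temperature; HTRF cAMP read after 1 h detection.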
Test [13] is described as follows: p53 small molecule agonists, cell-based qHTS assay: qHTS cell viability counter screen (AID 1963581). Also: nearly all actives have a fitted effect of over 45% in size. The method, boiled down: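 Luminescence from CellTiter-Glo, reflecting ATP content, serves as the cytotoxicity measure; it is taken after the 2 h reporter substrate step in HCT-116 p53RE-bla cells dosed for 16 h at 37 C.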
Test [14] addresses 5-hydroxytryptamine receptor 2A (Homo sapiens) (UniProt P28223). Nature of the test: 5-hydroxytryptamine receptor 2A (HTR2A) small molecule antagonists, cell-based qHTS assay (AID 1963586). Also: nearly all actives have a fitted effect of over 45% in size. The procedure, abridged: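 CHO cells stably expressing human HTR2A were plated for 18 h at 37 C, then loaded with calcium dye for 1 h. Compounds were preincubated 5 min at room temperature before DOI (4 nM solution) was added. Kinetic fluorescence was read for 3 min.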

For test [15] the target is unchanged. Nature of the test: 5-hydroxytryptamine receptor 2A (HTR2A) small molecule agonists, cell-based qHTS assay (AID 1963587). Also: nearly all actives have a fitted effect of over 30% in size. Also: potency is read from the fitted curve at half-maximal effect. The method, boiled down:
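HTR2A-CHO cells, plated 18 h at 37 C/5% CO2, dye-loaded 1 h at 37 C; compounds in DMSO added by pin tool (agonist mode). Intracellular calcium flux read as kinetic fluorescence on FDSS over 2 min at 1 s intervals.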

The target in test [16] is Beta-2 adrenergic receptor (Homo sapiens) (UniProt P07550). As to the kind of experiment: Adrenergic beta2 receptor (ADRB2) small molecule antagonists, cell-based qHTS assay (AID 1963592). Also: series mostly up to about 92 µM; nearly all actives have a fitted effect of over 50% in size. The procedure, abridged:
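Assay format: CHO-ADRB2 cells, 18-20hr seeding at 37C/5% CO2, then compound plus 1nM isoproterenol agonist mix for 0.5hr RT. Homogeneous time-resolved fluorescence cAMP detection after 1hr, expressed as 665/615 nm ratio.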

For test [17] the target is unchanged. As to the kind of experiment: Adrenergic beta2 receptor (ADRB2) small molecule agonists, cell-based qHTS assay (AID 1963593).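 Also: CHO cells stably overexpressing human ADRB2.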 The procedure, abridged: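 CHO cells stably over-expressing ADRB2 were plated overnight at 37C, then dosed with compounds plus a stimulation mix containing 100uM IBMX and 25uM Ro-20-1724 for 0.5hr at room temperature. cAMP was measured by HTRF competition, 1hr.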

The nature of test [18]: p53 small molecule agonists, cell-based qHTS assay with human liver microsomes: qHTS cell viability counter screen (AID 1963579). Also: nearly all actives have a fitted effect of over 45% in size. The method, boiled down: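 Metabolic activation used human liver microsomes and NADPH, both 0.5 mg/mL final, over 16 hours at 37 C on p53RE-bla cells (4,000/well). Cytotoxicity measured by CellTiter-Glo luminescence, 30 min at room temperature.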

Test [19] in a line: p53 small molecule agonists, cell-based qHTS assay (AID 1963582; active = well fitted activation curve with a large enough effect in the signal ratio in the repeat runs, not every such curve was filed as active; the % refers to the signal ratio). The method, boiled down:
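After plating, p53RE-bla cells sat 5 h in the incubator; compounds or DMSO vehicle were pinned in; a 16 h incubation at 37 C followed; FRET substrate was added and, 2 h later at RT, fluorescence was measured.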

Beta-2 adrenergic receptor (Homo sapiens), sequence (P07550 whole entry, looked up): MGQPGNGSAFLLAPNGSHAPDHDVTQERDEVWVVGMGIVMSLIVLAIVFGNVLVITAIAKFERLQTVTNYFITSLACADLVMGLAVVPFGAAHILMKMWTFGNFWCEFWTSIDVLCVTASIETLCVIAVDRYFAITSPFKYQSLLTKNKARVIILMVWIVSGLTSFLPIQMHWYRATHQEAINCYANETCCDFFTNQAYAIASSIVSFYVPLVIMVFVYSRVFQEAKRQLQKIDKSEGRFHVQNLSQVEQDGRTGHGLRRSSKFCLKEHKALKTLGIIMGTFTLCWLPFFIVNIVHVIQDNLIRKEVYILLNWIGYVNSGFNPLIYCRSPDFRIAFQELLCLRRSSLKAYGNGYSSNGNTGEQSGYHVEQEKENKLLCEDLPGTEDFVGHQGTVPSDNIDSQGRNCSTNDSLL
5-hydroxytryptamine receptor 2A (Homo sapiens), sequence (P28223 whole entry, looked up): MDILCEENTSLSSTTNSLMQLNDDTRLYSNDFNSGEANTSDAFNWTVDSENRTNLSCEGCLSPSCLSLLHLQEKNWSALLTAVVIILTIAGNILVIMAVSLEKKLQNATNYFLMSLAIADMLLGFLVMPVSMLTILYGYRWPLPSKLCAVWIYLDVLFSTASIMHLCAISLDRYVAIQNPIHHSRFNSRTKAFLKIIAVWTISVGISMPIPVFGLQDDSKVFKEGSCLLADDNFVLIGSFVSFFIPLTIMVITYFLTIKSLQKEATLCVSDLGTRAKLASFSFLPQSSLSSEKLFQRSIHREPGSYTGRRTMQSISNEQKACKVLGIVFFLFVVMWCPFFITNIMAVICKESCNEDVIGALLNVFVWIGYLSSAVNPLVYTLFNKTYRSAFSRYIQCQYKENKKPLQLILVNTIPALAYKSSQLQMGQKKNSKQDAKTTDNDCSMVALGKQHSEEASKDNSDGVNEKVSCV
D(2) dopamine receptor (Homo sapiens), sequence (P14416 whole entry, looked up): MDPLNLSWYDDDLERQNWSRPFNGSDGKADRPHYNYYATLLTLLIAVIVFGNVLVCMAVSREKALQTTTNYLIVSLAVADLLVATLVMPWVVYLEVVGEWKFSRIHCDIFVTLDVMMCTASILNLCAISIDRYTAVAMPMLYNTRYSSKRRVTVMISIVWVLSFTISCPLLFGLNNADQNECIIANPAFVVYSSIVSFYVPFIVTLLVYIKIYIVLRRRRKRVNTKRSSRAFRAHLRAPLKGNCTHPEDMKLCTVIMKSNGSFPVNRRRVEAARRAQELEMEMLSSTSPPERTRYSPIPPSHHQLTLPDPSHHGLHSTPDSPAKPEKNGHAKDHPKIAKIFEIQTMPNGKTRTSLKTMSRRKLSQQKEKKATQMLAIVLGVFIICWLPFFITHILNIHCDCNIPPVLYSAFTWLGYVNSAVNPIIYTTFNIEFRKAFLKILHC
Gonadotropin-releasing hormone receptor (Homo sapiens), sequence (P30968 whole entry, looked up): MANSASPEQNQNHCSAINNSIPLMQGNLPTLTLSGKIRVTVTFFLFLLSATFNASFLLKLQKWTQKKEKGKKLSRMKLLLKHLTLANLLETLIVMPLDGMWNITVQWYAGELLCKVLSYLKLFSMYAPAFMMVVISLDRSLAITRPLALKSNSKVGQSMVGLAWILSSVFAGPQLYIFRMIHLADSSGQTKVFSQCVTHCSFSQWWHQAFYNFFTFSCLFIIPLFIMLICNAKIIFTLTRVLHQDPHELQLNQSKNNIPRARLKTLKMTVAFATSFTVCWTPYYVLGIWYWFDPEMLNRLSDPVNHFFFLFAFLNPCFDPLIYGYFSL

Take `C=CCOc1ccccc1OCC(O)CNC(C)C` (stereo unspecified): the Potency entry in [1], in [2], in [3], in test [4], in test [5] and in test [6] was “inactive” throughout. The Potency result in [7], in test [8], in test [9], in [10], in [11] and in [12] was “inactive” throughout.
With `CC1=C(Br)C(=O)C(Br)=C/C1=C(/c1ccccc1S(=O)(=O)O)c1cc(Br)c(O)c(Br)c1C`, the Potency in [1] was 18.6 µM (active). The Potency result in test [2], in [3], in test [4], in test [5], in [13] and in test [14] was “inactive” throughout. Also, the Potency result in test [15], in test [7], in test [9] and in [10] was “inactive” throughout.
For the compound `Oc1ccccc1F`, the Potency result in test [1], in test [2], in test [3], in test [4], in test [5] and in [6] was “inactive” in each case. Further, the Potency result in test [14], in test [15], in test [7], in [8], in [9] and in test [10] was “inactive” each time. The Potency entry in test [16], in test [11] and in test [12] was “inactive” in each case.
On to `COc1ccc(/C=C/C(=O)c2ccc(OC)cc2OC)cc1`, for which the Potency entry in test [1], in test [3], in test [4], in [5], in [13] and in [14] was “inactive” throughout. The Potency result in test [15], in test [7], in test [8], in test [16], in test [11] and in test [12] was “inactive” in each case. Also, the Potency in test [2] was 29.8 µM (active).
In the case of `C[C@H]1[C@H]2CC[C@H]3[C@@H]4CC=C5C[C@@H](N(C)C)CC[C@]5(C)[C@H]4CC[C@]23CN1C`, the Potency result in test [1], in test [2], in [3], in test [4], in [5] and in test [6] was “inactive” throughout. Further, the Potency entry in [14], in [15], in [8], in test [9], in test [10] and in test [16] was “inactive” each time. In addition, the Potency result in test [11] and in [12] was “inactive” in each case. In [7], the Potency is 0.729 µM (active).
Regarding `Cc1nccn1-c1ccc(Sc2cccc(C3(C(N)=O)CCOCC3)c2)cc1`, the Potency entry in [1], in test [2], in test [3], in test [4], in test [5] and in [13] was “inactive” throughout. The Potency entry in [14], in test [15], in [8], in test [16], in test [17] and in [11] was “inactive” throughout.
For `CCCCCCCCCCCCCCC[C@H](O)[C@@H](N)CO`, the Potency result in [1], in test [2], in [3], in test [4], in test [18] and in [6] was “inactive” throughout. The Potency result in [13], in [19], in test [14], in [7], in test [8] and in test [9] was “inactive” each time. In addition, the Potency result in test [10], in [16], in test [17] and in [12] was “inactive” in each case. Moreover, in test [15], the Potency is 7.56 µM (active).
Regarding `c1csc(SSc2cccs2)c1`, the Potency in [1] is 15.4 µM (active); in test [2], 6.11 µM (active). In addition, the Potency entry in test [3], in test [4], in test [13], in test [19], in test [14] and in [15] was “inactive” each time. The Potency entry in test [7], in test [8], in [9], in test [10], in test [16] and in [11] was “inactive” in each case. Further, the Potency entry in test [12] is “inactive”.
With `CCCc1ccccc1O`, the Potency result in test [1], in test [2], in [3], in test [4], in test [18] and in test [6] was “inactive” each time. Further, the Potency result in test [13], in test [19], in test [14], in [15], in test [8] and in test [10] was “inactive” in each case. Also, the Potency entry in [16], in test [17], in test [11] and in test [12] was “inactive” each time.

These data come from PubChem BioAssay (Tox21).
